Results: the supplement of paper PMC10338343
± gives the standard deviation.

These sequences were tested on MILI (PIWIL2) piRISC loaded with piRNA #1 (26 nt) (assay: pre-steady-state target cleavage rate (min^-1); guide: piRNA #1 5'p-UGAGGUAGUAGGUUGUAUAGUAUCCA; MIWI and MILI are mouse PIWI proteins and EfPiwi is from a freshwater sponge; tags in brackets are library labels; higher = faster piRNA-guided slicing of the target). Conditions: auxiliary factor: 500 nM mouse GTSF1.
In short: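 Sequencing of uncleaved targets, normalised to depth and to weakly complementary targets, was the readout of this Cleave-'n-Seq assay. A transcribed, DNA-blocked target RNA library (0.1 nM) was mixed with 1 nM active affinity-purified piRISC carrying one synthetic guide, with or without 500 nM GTSF1 partner protein, in HEPES–potassium acetate buffer at 33 °C for 0–8 or 0–960 min. Three trials were pooled, k3 was capped at 0.0001 min^-1, and a burst-and-steady-state fit gave the pre-steady-state cleavage rate.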

Sequence | pre-steady-state target cleavage rate
GGAGAGGAUUCUAUACAACCUACUAGCUCA | 0.0566 ± 0.01
GGAGACGUUACUAAACAACCUACUACCUCA | 0.153 ± 0.012
GGAGACCUAUGUAUACAACCUACUACCCUCA | 0.0911 ± 0.011
GGAGUGGAUACUAAACAACCUACUAGCUCA | 0.0437 ± 0.0085
GGAGUCGAUACUAAACAACCUACUACCUCA | 0.183 ± 0.015
GGAGACCUAUCUAUUCAUCCUACUACCUCA | 0.172 ± 0.021
GGAGACCUAACAAUACAACCUACUACCUGA | 0.0637 ± 0.022
GGAGACCAUACAAUACAACCUACAACCUCA | 0.136 ± 0.014
GGAGACCUUACGAUACAACCUACUACCUCA | 0.152 ± 0.017
GGAGACCUAACAAUACAAGCUACUACCUCA | 0.22 ± 0.029
GGAGACCUAUGUAUACAAGCUACUACGUCA | 0.0451 ± 0.009
GGAGACCUAUGAUUCAACCUACUACCUCA | 0.0177 ± 0.0042
GGAGACCAUACUAUAGAUCCUACUACCUCA | 0.229 ± 0.026
GGAGACCUAUCUAUACAAGCUAGUACCUCA | 0.107 ± 0.017
GGAGACCUAUGAUAUCUACCUACUACGUCA | < 0.0001
GGAGACCUAUGAAUACAUCCUACUACGUCA | 0.00336 ± 0.0019
GGAGACCUAACUUUACAUCCUACUACCUCA | 0.143 ± 0.025
GGAGACCUAUCUGUACAACCUACUACCUCA | 0.0491 ± 0.0092
GGAGACCUAUGAUUACUACCUACUUCCUCA | 0.00322 ± 0.0022
GGAGACCAUACUAUAGUACCUACUACCUCA | 0.149 ± 0.018
GGAGACCAUACAAUUCAACCUACUACCUCA | 0.13 ± 0.013
GGAGACCUUACUAUCAACCUACUACCUCA | 0.0728 ± 0.0079
GGAGACCUAUGAUAUCAUCCUACUACCUCA | 0.00256 ± 0.0016
GGAGACCUUACUAUAAAACCUACUACCUCA | 0.16 ± 0.019
